A340 absorber – absorbance at 340 nm. compound absorbance at 340 nm, fold over control. 65,000 tested, under 10 active. AID 708. fold change at 10 µM;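 active = at 10 µM dose, initial 340 nm absorbance at least 2 fold that of control wells; inactive = change under 2 fold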;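 note: initial absorbance extrapolated from kinetic A340 decline of NADH oxidation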
PMK inhibit – S. pneumoniae PMK inhibition | purified PMK, PK/LDH-coupled NADH absorbance 340 nm | inhibition, % at 10 µM | actives 0.49% (n = 65,000) | AID 539;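 active = top-ranked compounds by inhibition in the single 10 µM screen, taking a fixed number of the strongest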;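 note: 0% = full reaction with DMSO carrier and 100% = background rate without enzyme reaction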
Spn MK inh – inhibitors of Streptococcus pneumoniae mevalonate kinase | inhibition, % at 10 µM | purified MK, PK/LDH-coupled NADH absorbance 340 nm | actives 0.48% (n = 65,000);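 active = ranked among the strongest by inhibition in the single 10 µM screen, a fixed top-ranked set picked for dose follow-up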
Autofluor 339 – intrinsic fluorescence of library compounds, ex339/em460 – biochemical, MLSMR library, data from DPM-DC assay, artefact control, profiling panel. fluorescence fold increase at 10 µM. compound autofluorescence, ex339/em460 nm, NADH buffer; stronger effect = higher value; 1 = no-compound wells, NADH background. actives 5.5% (n = 65,000);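 active = at 10 µM, mean starting fluorescence two-fold or more over control wells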;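 note: signal is the first read of a kinetic run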
NADH coupling – inhibitors of enzymes used to reach an NAD/NADH endpoint | actives 0.02% (n = 65,000) | AID 774 | IC50, µM (doses to about 10 µM), without a hit: at the top dose inhibition | coupled PK/LDH NADH assays, four targets;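 active = single-dose screening hits from any of four coupled enzyme assays that gave an IC50 when retested across doses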;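 note: the DPM-DC format reads NADH fluorescence rather than 340 nm absorbance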
Spn DPM-DC inh – blocks S. pneumoniae diphosphomevalonate decarboxylase | purified DPM-DC, PK/LDH coupled NADH fluorescence | calls only at 10 µM | actives 0.49% (n = 65,000) | AID 556;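 active = the 320 compounds with the highest percent inhibition in the single-dose primary screen, excluding strongly autofluorescent ones, cut at about 32% in these data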;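 note: kinetic rate of NADH fluorescence loss reporting ADP formed by the decarboxylase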
The depositor's hits bear a star; i = inactive; . = no result shown; + = active, no number. The list is not random: actives were taken first. Their share in the collection is about 6.5%.

SMILES	A340 absorber	PMK inhibit	Spn MK inh	Autofluor 339	NADH coupling	Spn DPM-DC inh
O=C1CC(O)(C(F)F)Oc2ccc3ccccc3c21 (stereo not given)	1.04	7.0	13.0	3.73*	10.0%	.
CCOC(=O)N1CCC(NC(=O)c2cc3c(-c4ccc(Cl)cc4)nn(C)c3s2)CC1	1.14	10.0	6.0	2.14*	8.0%	.
O=C(CN1C(=O)C2CC=CCC2C1=O)Nc1ccc(S(=O)(=O)NC2=NCCCCC2)cc1 (stereo not given)	1.02	0.0	4.0	1.12	1.0%	i
Cc1ncoc1C(=O)Nc1nccs1	1.03	12.0	7.0	1.01	7.0%	i
Cc1ccccc1Cc1c(C)nc2c(C(=O)N3CCN(Cc4ccc5c(c4)OCO5)CC3)cnn2c1C	1	14.0	0.0	2.26*	8.0%	+
COc1ccc2oc(=O)c(-c3nnc(NCc4ccco4)s3)cc2c1	1.04	1.0	0.0	1.86	0.0%	i
CCOC(=O)N1CCN(C(=O)c2cc(-c3ccc(OCC)cc3)nc3ccccc23)CC1	1.07	11.0	0.0	5.22*	6.0%	.
CCc1cc2c(=O)c(-c3nc4ccccc4n3C)coc2c(CN2CCN(C)CC2)c1O	1.23	6.0	14.0	2.59*	14.0%	i
N=c1c(C(=O)NCc2ccco2)cc2c(=O)n3ccccc3nc2n1Cc1ccc(Cl)cc1	1.1	5.0	6.0	2.53*	7.0%	i
COc1ccc(S(=O)(=O)N2CCC(C(=O)N3CCCCCC3)CC2)cc1	1.02	8.0	0.0	1.11	3.0%	i
CCc1cc(C(=O)Cc2ccc(F)cc2)c(O)cc1O	1.1	4.0	6.0	1.04	4.0%	i
Cc1oc2c(O)c(O)ccc2c(=O)c1-c1ccccc1	1.04	29.0*	5.0	0.98	13.0%	i
CCOC(=O)c1cc2c(=O)n3cccc(C)c3nc2n(CC2CCCO2)c1=NC(C)=O (stereo not given)	1.04	9.0	0.0	2.92*	5.0%	.
Clc1ccc(OCCn2ccnc2)c(Cl)c1	1.07	3.0	6.0	1.1	4.0%	i
CC(C)OC(=O)CCc1nc2ccccc2[nH]c1=O	1.06	6.0	2.0	2.04*	3.0%	i
O=C(NCCn1ccc2ccccc21)c1ccc2c(c1)OCO2	1.05	6.0	5.0	2.13*	6.0%	.
Cc1cc(-c2ccccc2)nc(=O)[nH]1	1.01	9.0	5.0	1.13	5.0%	i
CCC(NC(=O)OC(C)(C)C)C(=O)Oc1ccc2c3c(c(=O)oc2c1)CCC3 (stereo not given)	1.03	9.0	9.0	3.65*	9.0%	.
Cn1c(SCC(=O)Nc2cc(=O)n(C)c(=O)n2C)nnc1C12CC3CC(CC(C3)C1)C2	1.01	5.0	6.0	1.09	4.0%	i
COc1ccccc1CC(=O)Nc1ccc(-c2nnc(-c3ccco3)o2)cc1	1.08	1.0	9.0	2.27*	5.0%	.
O=S(=O)(c1cccc(-c2cn3cccnc3n2)c1)N1CCCCCC1	1.06	12.0	5.0	3.6*	9.0%	.
COCCOC(=O)c1c(C)oc2ccc(OC(=O)c3ccc4c(c3)OCO4)cc12	1.05	11.0	0.0	1.13	4.0%	i
O=C1c2ccccc2NC(c2ccncc2)N1c1ccccn1 (stereo not given)	1.05	0.0	0.0	2.15*	0.0%	.
CCNC(=O)N(C(=O)NCC)n1c(C)nnc1C	0.99	1.0	0.0	1.04	1.0%	i
N=c1c(C(=O)NCc2ccc(F)cc2)cc2c(=O)n3ccccc3nc2n1Cc1ccco1	1.07	7.0	0.0	2.72*	7.0%	i
SMILES	A340 absorber	PMK inhibit	Spn MK inh	Autofluor 339	NADH coupling	Spn DPM-DC inh
C=C(C)COc1ccc2c(C)c(CC(=O)OC)c(=O)oc2c1C	1.09	0.0	2.0	3.84*	1.0%	.
CCN1CCN(c2cc(C)c3cc(NC(=O)c4ccncc4)ccc3n2)CC1	1.14	2.0	3.0	1.05	2.0%	i
CN1C(=O)OC2(C)CCc3ccccc3C12C (stereo not given)	1	31.0*	0.0	1.07	10.0%	i
Cc1[nH]nc2c1C(c1ccc(F)cc1)C1=C(CC(C)(C)CC1=O)N2 (stereo not given)	1.06	12.0	8.0	3.14*	5.0%	.
Cc1cccc2cc(CN(CCN3CCCC3)C(=O)NC3CCCCC3)c(=O)[nH]c12	1	30.0*	3.0	1.21	4.0%	i
O=C(CCn1c(=O)c2ccccc2n(Cc2cc(=O)n3ccccc3n2)c1=O)NCc1ccco1	1.09	14.0	0.0	2.23*	5.0%	i
COC(=O)Cc1ccc2c3ccccc3n(C)c2c1	1.09	0.0	8.0	1.21	4.0%	i
COc1ccc(N(CC(=O)N2CCc3ccccc3C2)S(=O)(=O)c2c(C)nn(C)c2C)cc1	1.03	5.0	4.0	1.08	3.0%	i
CC1CCCCC1n1c(=S)[nH]c2ccccc2c1=O (stereo not given)	1.04	4.0	11.0	1.05	5.0%	i
CCOC(=O)NC(NC(=O)OCC)C(=O)c1ccc(F)cc1	1.04	14.0	4.0	1.09	7.0%	i
COc1ccc2c(c1)CCc1c(C(=O)Nc3ccn(Cc4ccc(C)cc4)n3)noc1-2	1.04	13.0	0.0	1.17	4.0%	i
O=C(COC(=O)COc1ccc(Nc2ccccc2)cc1)NCc1ccco1	0.98	12.0	7.0	1.01	6.0%	i
CCN1CCn2c3c(c4cc(Cl)ccc42)CCCC31 (stereo not given)	1.03	11.0	9.0	1.2	7.0%	i
c1ccc2c(NC3CCCC3)nnc(NC3CCCC3)c2c1	1.01	14.0	0.0	2.09*	4.0%	i
COc1ccc(N2CCN(C(c3ccccc3)c3sc4nc(C)nn4c3O)CC2)cc1 (stereo not given)	0.99	6.0	6.0	1.01	2.0%	i
OC(CNCCc1ccccc1)c1ccccc1 (stereo not given)	0.99	11.0	0.0	1.06	1.0%	i
COc1ccc(OC)c(CN2CCN(c3ccccc3OC)CC2)c1	1.06	13.0	51.0*	0.96	24.0%	i
CCOCC(=O)Nc1c(C(=O)Nc2ccc(OC)cc2OC)oc2ccccc12	1	11.0	6.0	2.37*	3.0%	.
CC1(C(=O)N(CC(=O)NC2CCCC2)Cc2ccco2)CC(=O)N=C2C=CC=CN21 (stereo not given)	1.02	8.0	6.0	4.85*	7.0%	.
CCCCCn1c(SCC#N)nc2cc(C(=O)NCC3CCCO3)ccc2c1=O (stereo not given)	1.06	6.0	0.0	0.72	14.0%	+
CCOC(=O)CNc1c(-c2ccc(F)cc2)nc2cnccn12	1.11	18.0	8.0	2.27*	13.0%	.
CCCc1cn(S(=O)(=O)c2ccc(OC)cc2OC)nc1N	0.99	6.0	5.0	1.02	2.0%	i
CCCCCCOC(=O)C(C#N)c1nc2ccccc2nc1N1CCN(C)CC1 (stereo not given)	1.04	10.0	5.0	3.92*	8.0%	.
Cc1cc(=O)oc2c(N)c(O)ccc12	1.11	0.0	1.0	1.1	3.0%	i
COc1ccc(-c2cc(C(F)(F)F)nc(S(=O)(=O)CCC(=O)N3CCOCC3)n2)cc1	1.32	10.0	14.0	2.78*	17.0%	i
Cc1ccc(S(=O)(=O)N(C)CC(=O)Nc2ccncc2)cc1	1.01	6.0	5.0	1.09	4.0%	i

Compound activity: PubChem BioAssay, SRMLSC
